# Compound activity as filed in PubChem BioAssay.
# Bst PK mod = pyruvate kinase (B. stearothermophilus) modulation; purified pyruvate kinase, luminescence ATP production; ribose 5-phosphate activator present at AC10; Potency, µM; actives 1.2% (n = 51,000); AID 361; in the data active means potency below about 11 µM; inconclusive means mostly about 12 µM to 25 µM;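 the screen sought inhibitors and activators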;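 further: scaled between full activation by ribose 5 phosphate and full inhibition by luteolin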
# DNA Pol III inh = inhibitors of bacterial DNA polymerase III holoenzyme. Potency, µM (highest dose often 57.1 µM), for the others: top-dose activity change, negative = inhibition. actives 0.25% (n = 71,000). reconstituted DNA polymerase III holoenzyme replication, biochemical. AID 603
#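 Reconstituted *E. coli* holoenzyme (0.35 nM Pol III, 1 nM beta, 154 nM SSB, 2 nM primase) was preincubated with compound for 15 min at RT. Synthesis on 1.4 nM ssM13Gori ran 35 min, then was stopped with PicoGreen/EDTA and read as dsDNA fluorescence.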
# ALOX15 inhib = blocks human 15-lipoxygenase activity | P16050 | Potency, µM (titrated, usually from 57.1 µM), inactives show at the top dose activity change, negative = inhibition, usual class: inhibitors | purified 15hLO-1, xylenol orange hydroperoxide absorbance | actives 1.4% (n = 74,000); further: nearly all actives have a fitted effect of over 55% in size
#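 Hydroperoxide formed from arachidonic acid (50 uM) by purified human 15hLO-1 (40 nM) oxidizes ferrous iron, and the ferric-xylenol orange complex is read at 573 versus 405 nm. Compounds were preincubated 15 min; reaction ran 6 min at room temperature.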
# ERK AVP inh = inhibitors of vasopressin-stimulated ERK signaling pathway. HEK293-V1b, vasopressin-stimulated pERK AlphaScreen. Potency, µM (top dose mostly 57.5 µM), inactives show at the top dose activity, negative = inhibition, actives largely listed as inhibitors. actives 0.99% (n = 72,000). AID 995; further: nearly all actives have a fitted effect of over 55% in size
#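 Overnight-seeded V1b-HEK293 cells in 1% FBS got compound, then vasopressin (25 nM final, 5 min, 37C), then lysis buffer. AlphaScreen detection of phospho-ERK; activity normalized to basal and full-stimulation controls.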
# FLuc inh = firefly luciferase inhibition | P08659 | purified firefly luciferase, luminescence, 8 min | Potency, µM (top dose mostly 57.1 µM), without a hit: at the top dose activity change, negative = inhibition, actives largely listed as inhibitors | actives 2.2% (n = 72,000); further: nearly all actives have a fitted effect of over 40% in size
# Target sequence (P08659 whole entry, looked up): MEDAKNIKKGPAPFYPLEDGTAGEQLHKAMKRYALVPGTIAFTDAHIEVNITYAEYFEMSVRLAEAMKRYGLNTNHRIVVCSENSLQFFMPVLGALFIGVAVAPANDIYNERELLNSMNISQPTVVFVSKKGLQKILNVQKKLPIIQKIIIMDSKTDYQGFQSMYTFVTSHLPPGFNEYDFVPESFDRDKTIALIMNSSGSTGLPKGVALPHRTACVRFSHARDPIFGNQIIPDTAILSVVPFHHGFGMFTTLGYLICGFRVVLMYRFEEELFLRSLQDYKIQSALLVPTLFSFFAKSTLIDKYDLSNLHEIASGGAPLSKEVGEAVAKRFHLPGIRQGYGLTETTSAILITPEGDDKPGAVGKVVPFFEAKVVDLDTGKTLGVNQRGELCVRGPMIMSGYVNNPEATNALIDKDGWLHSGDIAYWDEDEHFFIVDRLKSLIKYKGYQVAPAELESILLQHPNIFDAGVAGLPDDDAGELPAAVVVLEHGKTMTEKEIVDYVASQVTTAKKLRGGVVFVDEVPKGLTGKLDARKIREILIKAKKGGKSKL
#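 qHTS concentration-response profiling: light output of P. pyralis luciferase with luciferin and 10 uM ATP, imidazole buffer pH 7.2. Read by luminescence after 8-min room-temperature incubation.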
# Tau filament bind = binds recombinant human tau filaments; P10636; recombinant tau filaments, thioflavin S fluorescence, 15 h; filaments grown with octadecylsulfate alongside compound; Potency, µM (doses to about 57.1 µM), without a hit: top-dose activity change, negative = inhibition; actives 2% (n = 71,000); AID 596;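 further: actives lower thioflavin S fluorescence by blocking filaments or displacing dye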
#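 Thioflavine S fluorescence (ex 450, em 510 nm) reports filaments formed from 1 uM human tau plus 30 uM ODS over 15 h at 37 C (10 mM HEPES pH 7.4, 100 mM NaCl, 5 mM DTT); compounds displacing dye or blocking filaments lower signal.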
# Starred values were filed as active, the others as inactive; i = inactive; ? = inconclusive; · = not tested or not shown; ! = repeats disagree; [ ] = dose if it differs, or a comment. An excerpt weighted towards active compounds, which were near 6% of everything screened. Unless noted, the call rests on the fitted dose curve; in most records, active means well fitted curve in the direction sought with a large enough effect; inconclusive means small, poorly fitted or top-dose-only effect, or another doubt; inactive means no such curve, though single readings can be large; an effect the other way counts as inactive or inconclusive. Unless noted, on the % scale 0 is the no-effect control and ±100 the full control effect; potency means the concentration at half of the fitted maximal effect.
SMILES,Bst PK mod,DNA Pol III inh,ALOX15 inhib,ERK AVP inh,FLuc inh,Tau filament bind
C[C@@]12C=CC(=O)C=C1CC[C@@H]1C2=CC[C@]2(C)[C@@H]1CC[C@H]2C(=O)CN1CCN(c2cc(N3CCCC3)nc(N3CCCC3)n2)CC1,·,-2.4%,?,?,1.5%,6.31µM*
O=C1C(Cl)=C(Cl)C(=O)C(Cl)=C1Cl,·,-10.8%,0.159µM*,?,·,2.6%
C=CCCN1C[C@@H]2C[C@H](C1)c1cccc(=O)n1C2,·,-0.3%,·,·,0.9%[11.4 µM],-14.0%
CC[C@H]1CN2CC[C@@H]1C[C@@H]2[C@H](O)c1ccnc2ccccc12,·,-4.4%,·,·,1.8%[11.4 µM],11.8%
CCCN1CCc2cc(O)cc3c2[C@H]1Cc1ccc(O)c(O)c1-3,·,-4.0%,8.2%,?,-10.6%,25.1µM*
N[C@H](Cn1cc(I)c(=O)[nH]c1=O)C(=O)O,·,-6.7%,·,·,0.6%,-2.0%
CCCCn1c(N)c(C(=O)NCCN2CCOCC2)c2nc3ccccc3nc21,>57,-5.6%,-10.9%,-14.8%,3.5%,6.7%
CC1=C2C(=O)[C@@H]3[C@@H](CC=C4C[C@@H](O)CC[C@@]43C)[C@H]2CC[C@@]12O[C@H]1C[C@H](C)CN[C@H]1[C@@H]2C,·,-0.5%[11.4 µM],-0.5%[11.4 µM],-12.0%[11.5 µM],3.8%[11.4 µM],5.7%[11.4 µM]
C[C@]12Cc3cn4c(nc3C=C1CC[C@H]1[C@@H]2CC[C@@]2(C)[C@H]1CC[C@@]2(O)C#N)nc1ccccc14,·,1.2%,15.3%,-3.9%,-3.1%,11.3%
COc1cc2c(cc1O)C[C@H]1c3c(cc(O)c(OC)c3-2)CCN1C,·,-5.3%,-14.9%[25.6 µM],20.8%[25.7 µM],2.2%[11.4 µM],39.8µM*!
CC(=O)CCC(C)=O,·,-14.5%,1.6%,9.1%,·,6.8%
N=C(N)c1c(O)n(C2CCCCC2)c(=O)n(C2CCCCC2)c1=O,>57,-4.6%,-17.6%,48.9%,0.1%,15.8µM*
CN1CCc2cc(O)cc3c2[C@H]1Cc1ccc(O)c(O)c1-3,·,-1.0%,15.6%,?,-12.0%,-3.5%
C=CCc1c(C)[nH]c(=S)c(C#N)c1C,>57,-1.9%,15.8µM*,-15.0%,-4.1%,-14.6%
CC(C)(C)c1cc(O)ccc1O,·,-2.5%[11.4 µM],20µM*,-13.1%[11.5 µM],0.7%[11.4 µM],-7.0%[11.4 µM]
O=CN1C[C@H]2C[C@@H](C1)c1cccc(=O)n1C2,·,-2.1%,·,·,0.5%[11.4 µM],-19.9%
C=C(C)CN1CC[C@@]23c4c5ccc(O)c4O[C@H]2c2[nH]c4ccccc4c2C[C@]3(O)[C@@H]1C5,·,-2.3%,-9.3%[25.6 µM],2.4%,-1.3%,?
NCCCCN=C(N)N,·,0.2%,?,3.6%,1.4%,39.8µM*!
NC(N)=Nc1ccc2[nH]c3c(c2c1)C[C@]1(O)[C@@H]2Cc4ccc(O)c5c4[C@]1(CCN2CC1CC1)[C@H]3O5,·,-8.3%,1.26µM*,?,7.1%,58.1%
COC(=O)Nc1cccc(OC(=O)Nc2cccc(C)c2)c1,·,-3.3%,-29.1%,31.6µM*,·,-5.9%
Nc1c(C(=O)NCCN2CCOCC2)c2nc3ccccc3nc2n1Cc1ccco1,·,-13.9%,12.6µM*,15.8µM*,-1.0%,i
O=C(O)c1cc[c]([Hg][S]c2ncnc3nc[nH]c23)cc1,·,-4.4%[11.4 µM],0.794µM*,4.0%[11.5 µM],?,-10.2%[11.4 µM]
Cc1c2ccncc2c(C)c2c1[nH]c1ccccc12,?,7.94µM*,-8.5%,13.3%,-0.3%[25.5 µM],i
CC(C)(O)[C@H]1[C@H]2OC(=O)[C@@H]1[C@]1(O)C[C@H]3O[C@]34C(=O)O[C@H]2[C@]14C (tested in a mixture with another compound),·,-5.4%,10.9%,8.4%,0.3%,-7.3%
O=C1C=CC(=O)c2c1ccc1c2ccc2ccccc21,·,-11.4%[25.6 µM],-6.3%[25.6 µM],12.6µM*,4.2%[25.5 µM],3.98µM*
SMILES,Bst PK mod,DNA Pol III inh,ALOX15 inhib,ERK AVP inh,FLuc inh,Tau filament bind
CC(C)[C@]1(O)[C@@H](OC(=O)c2ccc[nH]2)[C@]2(O)[C@@]3(C)C[C@@]4(O)O[C@@]5([C@H](O)[C@@H](C)CC[C@]35O)[C@]2(O)[C@]41C,·,-9.4%[11.4 µM],-0.1%[11.4 µM],16.4%[11.5 µM],1.9%[11.4 µM],16.9%[11.4 µM]
Cc1nc2ccccc2cc1C[N+]12CN3CN(CN(C3)C1)C2,·,-14.9%[11.4 µM],8.4%[11.4 µM],-1.0%[11.5 µM],1.6%[11.4 µM],9.9%[11.4 µM]
CC(C)(C)c1ccccc1O,·,-4.1%,-3.7%,7.3%,·,-6.6%
Cc1onc(-c2ccccc2Cl)c1C(=O)OCC(=O)c1ccc2c(c1)OCCO2,·,-0.2%,0.2%,4.6%,15.8µM*,0.8%
Cc1cc2c(C(C)C)c(O)c(O)c(C=O)c2c(O)c1-c1c(C)cc2c(C(C)C)c(O)c(O)c(C=O)c2c1O,·,-13.5%,?,25.1µM*!,-6.1%,1µM*
CC(=O)[O-].CC(=O)[O-].CC(=O)[O-].[Cr+3],·,-4.7%,-0.1%,2.5%,·,12.6µM*
O=c1c(C=NCCN2CCNCC2)c(O)n(C2CCCCC2)c(=O)n1C1CCCCC1,>25.6,·,·,·,1.5%[25.5 µM],·
CSC([N-]/N=C/c1cccc(C)n1)=[S]=[Cu].CS[C@H]([S-])[N-]/N=C/c1cccc(C)n1,·,-4.5%[11.4 µM],?,?,-3.4%[11.4 µM],?
C[N+]1(C)CCc2cc3c(cc2[C@@H]1[C@@H]1OC(=O)c2c1ccc1c2OCO1)OCO3,·,-3.2%,7.7%,-1.1%,-4.9%,-3.8%
C=C[C@@H]1CN2CC[C@@H]1C[C@H]2[C@H](O)c1ccnc2ccccc12,·,-4.9%,·,·,1.6%[11.4 µM],?
C[C@H](N)c1cccc(Cl)c1Cl,·,-4.2%,6.4%,4.3%,-1.6%,-11.1%
